Data published in PubChem BioAssay (NCATS).
Results filed as inconclusive are left out. Active and inactive are the calls of the source. The call rests on the fitted dose curve; in most records, active means well fitted curve in the direction sought with a large enough effect; inconclusive means small, poorly fitted or top-dose-only effect, or another doubt; inactive means no such curve, though single readings can be large; an effect the other way counts as inactive or inconclusive.

How the values were obtained:
[1] = tested on: HaCat; test: Cytotoxic Profiling of Annotated Libraries Using Quantitative High-Throughput Screening (AID 1296008); details: Five cell lines viability, CellTiter-Glo ATP luminescence, 48-72 h; max response: stronger effect = lower value; further: nearly all actives have a fitted effect of over 60% in size
How it was run: (§1)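 Cells exposed to compounds for 48 or 72 hr at 37 degrees Celsius. Viability read as ATP-coupled luminescence with CellTiter-Glo after 10 min at room temperature.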

[2] = tested on: KB-3-1; test: as above; details: Five cell lines viability, CellTiter-Glo ATP luminescence, 48-72 h; max response: stronger effect = lower value
How it was run: as §1

[3] = tested on: NIH3T3; test: as above; details: Five cell lines viability, CellTiter-Glo ATP luminescence, 48-72 h; max response: stronger effect = lower value
How it was run: as §1

[4] = tested on: C33A; test: Primary qHTS to identify gynecologic anti-cancer compounds using libraries of approved drugs and bioactive compounds (AID 1345084); details: Gynecologic cancer cell panel viability, ATPlite luminescence, 48 h; series mostly up to 57.5 µM; further: nearly all actives have a fitted effect of over 55% in size
How it was run: (§2)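 Cytotoxicity screen measuring ATP content by luciferase luminescence. Each compound is applied at five concentrations for 48 h at 37 C with 5% CO2.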

[5] = tested on: CAOV3; test: as above; details: Gynecologic cancer cell panel viability, ATPlite luminescence, 48 h; series mostly up to 57.5 µM
How it was run: as §2

[6] = tested on: CASKI; test: as above; details: Gynecologic cancer cell panel viability, ATPlite luminescence, 48 h; series mostly up to 57.5 µM
How it was run: as §2

[7] = tested on: Es-2; test: as above; details: Gynecologic cancer cell panel viability, ATPlite luminescence, 48 h; series mostly up to 57.5 µM
How it was run: as §2

[8] = tested on: HeLa; test: as above; details: Gynecologic cancer cell panel viability, ATPlite luminescence, 48 h; series mostly up to 57.5 µM
How it was run: as §2

[9] = tested on: Hek293T; test: as above; details: Gynecologic cancer cell panel viability, ATPlite luminescence, 48 h, control line for the selectivity index; series mostly up to 57.5 µM
How it was run: as §2

[10] = tested on: JEG-3; test: as above; details: Gynecologic cancer cell panel viability, ATPlite luminescence, 48 h; series mostly up to 57.5 µM
How it was run: as §2

[11] = tested on: OV90; test: as above; details: Gynecologic cancer cell panel viability, ATPlite luminescence, 48 h; series mostly up to 57.5 µM
How it was run: as §2
On the % scale 0 is the no-effect control and ±100 the full control effect.

CCc1ccc(Cc2ccc3c(c2)[C@]2(OC3)O[C@H](CO)[C@@H](O)[C@H](O)[C@H]2O)cc1
inactive: max response [1] 3.62% | max response [2] -4.58% | max response [3] 1.11% | Potency [4] | Potency [5] | Potency [6] | Potency [7] | Potency [8] | Potency [9] | Potency [10] | Potency [11]

COc1cc(C2Oc3c(OC)cc(CCCO)cc3C2CO)ccc1O[C@H]1O[C@H](C)[C@@H](O)[C@H](O)[C@@H]1O (some centres undefined)
inactive: max response [1] -14.3% | max response [2] -4.42% | max response [3] 2.77% | Potency [4] | Potency [5] | Potency [6] | Potency [7] | Potency [8] | Potency [9] | Potency [10] | Potency [11]

C=C1CC[C@@H]2[C@](C)(CO[C@@H]3O[C@H](CO)[C@@H](O)[C@H](O)[C@H]3O)[C@H](O)CC[C@@]2(C)[C@@H]1C/C=C1/C(=O)OC[C@H]1O
inactive: max response [1] 3.39% | outcome [2] | max response [3] 2.12% | Potency [4] | Potency [5] | Potency [6] | Potency [7] | Potency [8] | Potency [9] | Potency [10] | Potency [11]

CC(C)O[C@@H]1O[C@H](CO)[C@@H](O)[C@H](O)[C@H]1O
inactive: max response [1] 4.48% | max response [2] 2% | max response [3] 4.22% | Potency [4] | Potency [5] | Potency [6] | Potency [7] | Potency [8] | Potency [9] | Potency [10] | Potency [11]

CC/C=C/CC1=C(CCCCC(CCC(=O)O)OC(C)=O)CCC1=O (centres undefined)
inactive: max response [1] -33.4% | max response [2] -6.15% | max response [3] -0.117% | Potency [4] | Potency [5] | Potency [6] | Potency [7] | Potency [8] | Potency [9] | Potency [10] | Potency [11]

CC(C)(C)NS(=O)(=O)c1cncc(-c2cc(F)c3nc(N)nn3c2)c1
inactive: max response [1] -25.2% | outcome [2] | max response [3] 3.5% | Potency [4] | Potency [5] | Potency [6] | Potency [7] | Potency [8] | Potency [9] | Potency [10] | Potency [11]

CC1CC[C@]2(C(=O)O)CC[C@]3(C(=O)O)C(=CCC4[C@@]5(C)CC[C@H](O[C@@H]6O[C@H](CO)[C@@H](O)[C@H](O)[C@H]6O)C(C)(C)C5CC[C@]43C)C2C1C (some centres undefined)
inactive: max response [1] 4.65% | max response [2] 6.73% | max response [3] 2.56% | Potency [4] | Potency [5] | Potency [6] | Potency [7] | Potency [8] | Potency [9] | Potency [10] | Potency [11]

CN1CCc2nc(C(=O)N[C@@H]3C[C@@H](C(=O)N(C)C)CC[C@@H]3NC(=O)C(=O)Nc3ccc(Cl)cn3)sc2C1
inactive: max response [1] -24.6% | max response [2] -42% | max response [3] -49.4% | Potency [4] | Potency [5] | Potency [6] | Potency [7] | Potency [8] | Potency [9] | Potency [10] | Potency [11]

CC(C(O)/C=C/C(C)(C)O)C1CCC2(C)C3C(=O)C=C4C(CCC(O)C4(C)C)C3(C)CCC12C (centres undefined)
inactive: max response [1] -4.33% | outcome [2] | max response [3] 4.41% | Potency [4] | Potency [5] | Potency [6] | Potency [7] | Potency [8] | Potency [9] | Potency [10] | Potency [11]
